# PubChem BioAssay AID1159580 (chemical genetic matrix, 2015)
# In all, about 5,500 compounds went through this assay and about 2,000 (36%) were called active. Inconclusive results (about 18%) are left out. Some of the results follow. Unmarked numbers belong to inactive results. No stated cut-off is given here; in the data, active means normalized growth mostly below about 0.91 (no sharp cut-off); inconclusive means no clear call, values can overlap the other calls; inactive means mostly above about 0.92.
# Assay: chemical genetic growth profiling, strain panel (AID 1159580);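 further: tested at 20 µM; growth read once vehicle control cultures reached saturation at 30 °C; 1 = growth at the plate median or of vehicle wells; lower values mean less growth of the strain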
# Details: growth OD
# [1] = S. cerevisiae deletion strains, locus YAL013W, strain DEP1, active compounds read low
# [2] = S. cerevisiae deletion strains, locus YBR229C, strain ROT2, active compounds read low
# [3] = S. cerevisiae deletion strains, locus YDL101C, strain DUN1, active compounds read low
# [4] = S. cerevisiae deletion strains, locus YDL134C, strain PPH21, active compounds read low
# [5] = S. cerevisiae deletion strains, locus YDR150W, strain NUM1, active compounds read low
# [6] = S. cerevisiae deletion strains, locus YEL061C, strain CIN8, active compounds read low
# [7] = S. cerevisiae deletion strains, locus YGR078C, strain PAC10, active compounds read low
# [8] = S. cerevisiae deletion strains, locus YHR030C, strain SLT2, active compounds read low
# [9] = S. cerevisiae deletion strains, locus YHR087W, strain rtc3, active compounds read low
# [10] = S. cerevisiae deletion strains, locus YJL187C, strain SWE1, active compounds read low
# [11] = S. cerevisiae deletion strains, locus YJR043C, strain POL32, active compounds read low
# [12] = S. cerevisiae deletion strains, locus YJR075W, strain HOC1, active compounds read low
# [13] = S. cerevisiae deletion strains, locus YLR039C, strain RIC1, active compounds read low
# [14] = S. cerevisiae deletion strains, locus YLR058C, strain SHM2 (second series), active compounds read low
# [15] = S. cerevisiae deletion strains, locus YLR085C, strain ARP6, active compounds read low
# [16] = S. cerevisiae deletion strains, locus YLR262C, strain YPT6, active compounds read low
# [17] = S. cerevisiae deletion strains, locus YML094W, strain GIM5, active compounds read low
# [18] = S. cerevisiae deletion strains, locus YMR219W, strain ESC1, active compounds read low
# [19] = S. cerevisiae deletion strains, locus YMR263W, strain SAP30, active compounds read low
# [20] = S. cerevisiae deletion strains, locus YNL153C, strain GIM3, active compounds read low
# [21] = S. cerevisiae deletion strains, locus YNL298W, strain CLA4 (second series), active compounds read low
# [22] = S. cerevisiae deletion strains, locus YNL322C, strain KRE1, active compounds read low
# [23] = S. cerevisiae deletion strains, locus YNR030W, strain Alg12, active compounds read low
# [24] = S. cerevisiae deletion strains, locus YOL006C, strain TOP1, active compounds read low
# [25] = S. cerevisiae deletion strains, locus YPL055C, strain LGE1, active compounds read low
# [26] = S. cerevisiae deletion strains, locus YPL241C, strain CIN2, active compounds read low
# [27] = S. cerevisiae deletion strains, locus YPR135W, strain CTF4, active compounds read low
compound,measurement,setting,value
O=[N+]([O-])c1ccc(C2N(Cc3ccccc3)CCC3CCCCN32)cc1 (stereo unspecified),normalized growth,[1],1
same,normalized growth,[2],0.998
same,normalized growth,[3],1
same,normalized growth,[4],1.01
same,normalized growth,[5],0.997
same,normalized growth,[6],0.983
same,normalized growth,[7],1.01
same,normalized growth,[8],0.954
same,normalized growth,[9],0.985
same,normalized growth,[10],0.999
same,normalized growth,[11],1.01
same,normalized growth,[12],0.966
same,normalized growth,"S. cerevisiae deletion strains, locus YKL190W, strain CNB1, active compounds read low",1.01
same,normalized growth,[13],1
same,normalized growth,[14],1.01
same,normalized growth,[15],1.02
same,normalized growth,[16],0.908
same,normalized growth,[17],0.983
same,normalized growth,[18],0.988
same,normalized growth,[19],0.998
same,normalized growth,[20],1.01
same,normalized growth,[21],1.01
same,normalized growth,[22],1.01
same,normalized growth,[23],1.02
same,normalized growth,[24],0.972
same,normalized growth,[25],0.985
same,normalized growth,[26],0.995
same,normalized growth,[27],1.03
COc1cc(Cl)c(Cl)cc1Cl,normalized growth,[1],0.991
same,normalized growth,[2],1
same,normalized growth,[3],0.997
same,normalized growth,[4],0.997
same,normalized growth,[5],1.01
same,normalized growth,[6],0.992
same,normalized growth,[7],1
same,normalized growth,"S. cerevisiae deletion strains, locus YGR229C, strain SMI1, active compounds read low",0.997
same,normalized growth,[8],0.94
same,normalized growth,[9],1.01
same,normalized growth,[10],0.999
same,normalized growth,[11],0.974
same,normalized growth,[12],1.03
same,normalized growth,[13],0.986
same,normalized growth,[14],0.994
same,normalized growth,[15],1.06
same,normalized growth,[16],0.96
same,normalized growth,[17],1.03
same,normalized growth,[18],1.01
same,normalized growth,[19],1.01
same,normalized growth,"S. cerevisiae deletion strains, locus YMR307W, strain GAS1, active compounds read low",1.06
same,normalized growth,[20],0.983
same,normalized growth,[21],0.948
same,normalized growth,[22],1.01
same,normalized growth,[23],0.98
same,normalized growth,[24],0.949
same,normalized growth,[25],1.1
same,normalized growth,[26],1.02
same,normalized growth,[27],0.91
same,normalized growth,"S. cerevisiae strains, strain wild type, active compounds read low",0.981
COP(=S)(OC)Oc1cc(Cl)c(Cl)cc1Cl,normalized growth,[8],0.127 (active)
same,normalized growth,"S. cerevisiae deletion strains, locus YHR079C, strain IRE1, active compounds read low",0.163 (active)
same,normalized growth,"S. cerevisiae deletion strains, locus YJL095W, strain BCK1, active compounds read low",0.163 (active)
same,normalized growth,"S. cerevisiae deletion strains, locus YJR066W, strain TOR1, active compounds read low",0.08 (active)
same,normalized growth,"S. cerevisiae deletion strains, locus YLR113W, strain HOG1, active compounds read low",0.163 (active)
same,normalized growth,"S. cerevisiae deletion strains, locus YNL183C, strain NPR1, active compounds read low",0.0646 (active)
same,normalized growth,"S. cerevisiae deletion strains, locus YOR231W, strain MKK1, active compounds read low",0.152 (active)
same,normalized growth,"S. cerevisiae deletion strains, locus YPL256C, strain CLN2, active compounds read low",0.151 (active)
